# In article PMC7862700, “An all-to-all approach to the identification of sequence-specific readers for epigenetic DNA modifications on cytosine”:
# Assays:
# Assay in all cases: DAPPL (digital affinity profiling via proximity ligation, sequencing); 10 mM Tris-HCl pH 7.5, 50 mM NaCl, 1 mM DTT, 4% glycerol, room temperature, 30 min; GST-TFs on glutathione beads, 16-mer random dsDNA library, 0.1% formaldehyde crosslink after washing; high values mean tight binding
# [1] = target: T1, FEV (Homo sapiens, UniProt Q99581 1-238); settings: protein: recombinant; tags: N-terminal GST; dsDNA, one strand shown
# T1 sequence: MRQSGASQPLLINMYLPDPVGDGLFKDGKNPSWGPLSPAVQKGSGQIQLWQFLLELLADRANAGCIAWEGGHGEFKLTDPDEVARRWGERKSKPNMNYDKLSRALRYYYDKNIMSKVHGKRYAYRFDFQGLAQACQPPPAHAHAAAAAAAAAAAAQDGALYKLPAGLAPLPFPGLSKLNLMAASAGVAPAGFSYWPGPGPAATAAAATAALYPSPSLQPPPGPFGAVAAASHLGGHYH
# How it was run: (§1)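 Beads coated with glutathione captured GST-fused human transcription factors that had been expressed in yeast, and the factors were then given DNA barcodes and pooled with a tag-only sample. The pools were incubated with 200 nmole of a random double-stranded 16-mer DNA library in Tris/NaCl/DTT/glycerol buffer for 30 min at room temperature, washed, crosslinked with 0.1% formaldehyde and proximity-ligated with BsaI/T4 ligase at 37 °C for 1 h. PCR amplification and Illumina NextSeq500 sequencing came last. Binding signal is each hexamer's read frequency for a factor divided by its frequency for the tag-only sample.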
# [2] = target: ETV5 (Homo sapiens, UniProt P41161 1-510); settings: protein: recombinant; tags: N-terminal GST; dsDNA, one strand shown
# How it was run: as §1
# [3] = target: HSF1 (Homo sapiens, UniProt Q00613 1-529); settings: protein: recombinant; tags: N-terminal GST; chain copies: 3; dsDNA, one strand shown
# How it was run: as §1
# [4] = target: T2, SPIC (Homo sapiens, UniProt Q8N5J4 1-248); settings: protein: recombinant; tags: N-terminal GST; dsDNA, one strand shown
# T2 sequence: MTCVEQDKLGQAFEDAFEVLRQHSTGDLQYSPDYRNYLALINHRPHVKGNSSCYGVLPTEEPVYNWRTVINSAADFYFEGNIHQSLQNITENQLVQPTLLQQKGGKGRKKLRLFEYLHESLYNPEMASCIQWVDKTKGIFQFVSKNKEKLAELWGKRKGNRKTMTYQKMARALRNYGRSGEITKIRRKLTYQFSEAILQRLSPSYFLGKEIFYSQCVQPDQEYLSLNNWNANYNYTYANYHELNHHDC
# How it was run: as §1
# [5] = target: ELF4 (Homo sapiens, UniProt Q99607 1-663); settings: protein: recombinant; tags: N-terminal GST; dsDNA, one strand shown
# How it was run: as §1
# [6] = target: T3, ELK4 (Homo sapiens, UniProt P28324-2 1-405); settings: protein: recombinant; tags: N-terminal GST; dsDNA, one strand shown
# T3 sequence: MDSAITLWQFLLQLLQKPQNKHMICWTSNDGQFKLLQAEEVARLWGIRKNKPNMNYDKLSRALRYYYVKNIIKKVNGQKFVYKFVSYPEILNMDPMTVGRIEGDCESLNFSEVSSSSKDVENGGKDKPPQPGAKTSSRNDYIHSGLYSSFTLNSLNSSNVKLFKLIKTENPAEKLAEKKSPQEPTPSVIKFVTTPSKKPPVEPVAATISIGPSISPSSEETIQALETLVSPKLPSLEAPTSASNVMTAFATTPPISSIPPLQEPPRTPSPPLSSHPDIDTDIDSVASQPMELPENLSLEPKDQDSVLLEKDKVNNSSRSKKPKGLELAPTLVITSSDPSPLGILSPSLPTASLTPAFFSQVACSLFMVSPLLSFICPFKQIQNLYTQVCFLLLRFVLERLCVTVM
# How it was run: as §1
# [7] = target: T4, ETV2 (Homo sapiens, UniProt O00321 1-342); settings: protein: recombinant; tags: N-terminal GST; dsDNA, one strand shown
# T4 sequence: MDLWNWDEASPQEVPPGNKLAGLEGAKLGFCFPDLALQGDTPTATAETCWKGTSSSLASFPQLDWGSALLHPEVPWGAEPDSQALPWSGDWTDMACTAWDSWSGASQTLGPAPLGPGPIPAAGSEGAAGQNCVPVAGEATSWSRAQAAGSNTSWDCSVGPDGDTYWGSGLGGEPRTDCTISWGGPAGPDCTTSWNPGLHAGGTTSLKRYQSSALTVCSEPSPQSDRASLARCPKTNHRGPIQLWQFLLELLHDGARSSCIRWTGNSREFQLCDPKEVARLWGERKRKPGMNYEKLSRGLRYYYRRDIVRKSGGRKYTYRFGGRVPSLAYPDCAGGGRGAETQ
# How it was run: as §1
# [8] = target: T5, ELF3 (Homo sapiens, UniProt P78545 1-371); settings: protein: recombinant; tags: N-terminal GST; dsDNA, one strand shown
# T5 sequence: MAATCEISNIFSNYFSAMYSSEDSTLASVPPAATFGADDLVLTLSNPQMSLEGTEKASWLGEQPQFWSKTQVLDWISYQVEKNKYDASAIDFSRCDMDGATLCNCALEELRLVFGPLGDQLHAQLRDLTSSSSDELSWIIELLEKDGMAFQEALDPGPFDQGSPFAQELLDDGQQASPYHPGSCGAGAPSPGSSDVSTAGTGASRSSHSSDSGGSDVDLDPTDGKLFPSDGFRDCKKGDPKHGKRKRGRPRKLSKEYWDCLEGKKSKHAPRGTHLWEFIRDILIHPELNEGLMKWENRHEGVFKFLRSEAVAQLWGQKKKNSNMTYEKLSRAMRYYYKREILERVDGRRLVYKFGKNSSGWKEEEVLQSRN
# How it was run: as §1
# [9] = target: CRX (Homo sapiens, UniProt O43186 1-299); settings: protein: recombinant; tags: N-terminal GST; dsDNA, one strand shown
# How it was run: as §1
# [10] = target: ETV1 (Homo sapiens, UniProt P50549 1-477); settings: protein: recombinant; tags: N-terminal GST; dsDNA, one strand shown
# How it was run: as §1
# [11] = target: T6, ERF (Homo sapiens, UniProt P50548 1-548); settings: protein: recombinant; tags: N-terminal GST; dsDNA, one strand shown
# T6 sequence: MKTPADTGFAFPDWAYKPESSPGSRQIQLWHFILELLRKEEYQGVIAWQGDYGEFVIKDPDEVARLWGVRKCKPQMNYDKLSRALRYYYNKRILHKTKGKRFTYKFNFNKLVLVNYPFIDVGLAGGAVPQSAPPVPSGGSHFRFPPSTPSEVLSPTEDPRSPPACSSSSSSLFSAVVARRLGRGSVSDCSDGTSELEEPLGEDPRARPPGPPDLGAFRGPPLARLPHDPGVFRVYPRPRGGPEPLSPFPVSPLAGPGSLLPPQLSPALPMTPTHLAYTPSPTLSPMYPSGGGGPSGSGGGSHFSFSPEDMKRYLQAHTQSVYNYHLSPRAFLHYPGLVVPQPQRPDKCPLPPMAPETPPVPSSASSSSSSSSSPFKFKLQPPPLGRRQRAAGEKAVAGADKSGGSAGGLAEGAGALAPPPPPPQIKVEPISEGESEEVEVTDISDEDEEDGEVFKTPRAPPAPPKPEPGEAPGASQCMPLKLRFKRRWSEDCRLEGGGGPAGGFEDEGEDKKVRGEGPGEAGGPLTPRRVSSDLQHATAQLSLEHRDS
# How it was run: as §1
# [12] = target: T7, ETV3L (Homo sapiens, UniProt Q6ZN32 1-361); settings: protein: recombinant; tags: N-terminal GST; dsDNA, one strand shown
# T7 sequence: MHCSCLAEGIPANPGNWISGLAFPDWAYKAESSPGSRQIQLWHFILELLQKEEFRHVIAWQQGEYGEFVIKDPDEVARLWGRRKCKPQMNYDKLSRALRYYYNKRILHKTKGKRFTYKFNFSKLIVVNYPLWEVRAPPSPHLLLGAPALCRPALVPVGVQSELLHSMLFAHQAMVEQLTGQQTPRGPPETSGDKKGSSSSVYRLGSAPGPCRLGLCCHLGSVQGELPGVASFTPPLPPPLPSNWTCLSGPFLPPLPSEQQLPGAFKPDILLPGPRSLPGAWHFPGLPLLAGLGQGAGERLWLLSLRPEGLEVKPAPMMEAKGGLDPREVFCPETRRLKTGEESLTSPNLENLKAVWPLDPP
# How it was run: as §1
# [13] = target: T8, ETS2 (Homo sapiens, UniProt P15036 1-469); settings: protein: recombinant; tags: N-terminal GST; dsDNA, one strand shown
# T8 sequence: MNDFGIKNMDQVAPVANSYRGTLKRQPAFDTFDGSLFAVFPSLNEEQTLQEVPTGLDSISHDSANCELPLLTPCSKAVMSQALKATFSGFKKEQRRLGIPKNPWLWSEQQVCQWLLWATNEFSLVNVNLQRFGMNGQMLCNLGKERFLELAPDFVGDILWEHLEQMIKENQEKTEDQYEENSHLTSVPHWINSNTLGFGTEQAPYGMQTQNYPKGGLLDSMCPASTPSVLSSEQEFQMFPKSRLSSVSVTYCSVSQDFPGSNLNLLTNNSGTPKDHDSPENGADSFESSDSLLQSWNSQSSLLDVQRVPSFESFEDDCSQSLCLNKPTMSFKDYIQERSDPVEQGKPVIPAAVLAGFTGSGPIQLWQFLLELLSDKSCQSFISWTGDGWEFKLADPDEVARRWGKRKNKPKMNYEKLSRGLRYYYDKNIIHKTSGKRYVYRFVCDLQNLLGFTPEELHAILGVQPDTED
# How it was run: as §1
# [14] = target: T9, SPDEF (Homo sapiens, UniProt O95238 1-335); settings: protein: recombinant; tags: N-terminal GST; dsDNA, one strand shown
# T9 sequence: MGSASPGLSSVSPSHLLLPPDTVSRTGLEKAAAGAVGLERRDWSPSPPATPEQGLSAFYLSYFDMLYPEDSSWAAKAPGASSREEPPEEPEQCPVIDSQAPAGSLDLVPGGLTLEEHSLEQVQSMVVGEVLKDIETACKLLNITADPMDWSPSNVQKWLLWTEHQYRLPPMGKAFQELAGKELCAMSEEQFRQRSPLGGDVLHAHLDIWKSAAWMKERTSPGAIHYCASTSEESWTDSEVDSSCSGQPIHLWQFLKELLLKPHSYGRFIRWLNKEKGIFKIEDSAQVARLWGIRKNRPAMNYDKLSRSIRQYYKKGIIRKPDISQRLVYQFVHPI
# How it was run: as §1
# [15] = target: T10, ETV7 (Homo sapiens, UniProt Q9Y603 1-341); settings: protein: recombinant; tags: N-terminal GST; dsDNA, one strand shown
# T10 sequence: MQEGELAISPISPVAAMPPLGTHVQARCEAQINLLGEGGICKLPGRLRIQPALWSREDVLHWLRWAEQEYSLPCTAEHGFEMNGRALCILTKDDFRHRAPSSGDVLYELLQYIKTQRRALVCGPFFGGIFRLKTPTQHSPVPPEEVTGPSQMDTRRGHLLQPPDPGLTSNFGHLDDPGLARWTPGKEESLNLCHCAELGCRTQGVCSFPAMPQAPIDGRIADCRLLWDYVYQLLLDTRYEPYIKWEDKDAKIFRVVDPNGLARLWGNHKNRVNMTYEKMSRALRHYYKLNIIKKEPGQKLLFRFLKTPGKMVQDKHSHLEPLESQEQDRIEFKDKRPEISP
# How it was run: as §1
# [16] = target: T11, ELF5 (Homo sapiens, UniProt Q9UKW6-2 1-255); settings: protein: recombinant; tags: N-terminal GST; dsDNA, one strand shown
# T11 sequence: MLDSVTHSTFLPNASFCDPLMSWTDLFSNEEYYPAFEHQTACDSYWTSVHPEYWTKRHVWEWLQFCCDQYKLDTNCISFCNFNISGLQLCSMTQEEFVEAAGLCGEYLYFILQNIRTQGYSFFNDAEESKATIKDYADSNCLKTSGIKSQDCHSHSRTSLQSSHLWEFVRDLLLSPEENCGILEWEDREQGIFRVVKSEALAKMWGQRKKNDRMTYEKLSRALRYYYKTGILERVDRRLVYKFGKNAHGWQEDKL
# How it was run: as §1
# [17] = target: T12, ETV3 (Homo sapiens, UniProt P41162-2 1-143); settings: protein: recombinant; tags: N-terminal GST; dsDNA, one strand shown
# T12 sequence: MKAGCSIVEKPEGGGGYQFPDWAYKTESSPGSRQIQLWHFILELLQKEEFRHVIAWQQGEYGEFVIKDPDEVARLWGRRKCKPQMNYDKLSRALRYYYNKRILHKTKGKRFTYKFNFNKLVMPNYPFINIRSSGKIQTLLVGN
# How it was run: as §1
# [18] = target: ETV6 (Homo sapiens, UniProt P41212 1-452); settings: protein: recombinant; tags: N-terminal GST; dsDNA, one strand shown
# How it was run: as §1
# HSF1, sequence (Q00613 whole entry): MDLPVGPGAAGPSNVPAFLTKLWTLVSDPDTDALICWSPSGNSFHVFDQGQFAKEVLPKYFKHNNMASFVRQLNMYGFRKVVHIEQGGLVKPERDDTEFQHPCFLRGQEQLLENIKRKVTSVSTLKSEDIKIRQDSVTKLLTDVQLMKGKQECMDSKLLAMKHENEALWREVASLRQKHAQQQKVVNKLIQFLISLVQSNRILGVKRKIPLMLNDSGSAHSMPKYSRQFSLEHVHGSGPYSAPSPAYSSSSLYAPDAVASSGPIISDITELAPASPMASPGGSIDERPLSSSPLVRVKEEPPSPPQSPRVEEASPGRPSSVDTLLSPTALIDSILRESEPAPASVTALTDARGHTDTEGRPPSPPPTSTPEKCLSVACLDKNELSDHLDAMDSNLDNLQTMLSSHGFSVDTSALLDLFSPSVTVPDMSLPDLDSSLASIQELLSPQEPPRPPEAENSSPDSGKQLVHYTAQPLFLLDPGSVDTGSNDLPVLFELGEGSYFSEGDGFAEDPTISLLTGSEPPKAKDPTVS
# CRX, sequence (O43186 whole entry): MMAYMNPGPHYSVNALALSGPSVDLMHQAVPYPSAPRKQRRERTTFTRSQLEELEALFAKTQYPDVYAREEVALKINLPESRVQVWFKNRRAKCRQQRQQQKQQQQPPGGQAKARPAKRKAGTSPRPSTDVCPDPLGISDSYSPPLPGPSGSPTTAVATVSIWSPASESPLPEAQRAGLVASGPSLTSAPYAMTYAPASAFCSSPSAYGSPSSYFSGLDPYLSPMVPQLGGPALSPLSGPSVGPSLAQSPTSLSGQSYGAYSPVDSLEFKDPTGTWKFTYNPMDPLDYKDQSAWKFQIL
# ETV6, sequence (P41212 whole entry): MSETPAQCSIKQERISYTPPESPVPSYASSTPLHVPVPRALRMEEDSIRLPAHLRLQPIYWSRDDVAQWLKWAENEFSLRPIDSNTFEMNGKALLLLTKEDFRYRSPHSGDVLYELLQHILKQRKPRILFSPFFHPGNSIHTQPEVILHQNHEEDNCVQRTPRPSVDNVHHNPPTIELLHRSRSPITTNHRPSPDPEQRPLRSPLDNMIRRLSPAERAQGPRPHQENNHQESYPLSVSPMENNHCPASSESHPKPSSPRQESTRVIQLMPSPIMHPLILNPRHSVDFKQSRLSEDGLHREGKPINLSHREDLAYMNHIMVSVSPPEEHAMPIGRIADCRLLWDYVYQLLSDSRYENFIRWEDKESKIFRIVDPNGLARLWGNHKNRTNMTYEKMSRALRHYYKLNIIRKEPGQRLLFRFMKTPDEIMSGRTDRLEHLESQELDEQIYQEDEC
# ETV1, sequence (P50549 whole entry): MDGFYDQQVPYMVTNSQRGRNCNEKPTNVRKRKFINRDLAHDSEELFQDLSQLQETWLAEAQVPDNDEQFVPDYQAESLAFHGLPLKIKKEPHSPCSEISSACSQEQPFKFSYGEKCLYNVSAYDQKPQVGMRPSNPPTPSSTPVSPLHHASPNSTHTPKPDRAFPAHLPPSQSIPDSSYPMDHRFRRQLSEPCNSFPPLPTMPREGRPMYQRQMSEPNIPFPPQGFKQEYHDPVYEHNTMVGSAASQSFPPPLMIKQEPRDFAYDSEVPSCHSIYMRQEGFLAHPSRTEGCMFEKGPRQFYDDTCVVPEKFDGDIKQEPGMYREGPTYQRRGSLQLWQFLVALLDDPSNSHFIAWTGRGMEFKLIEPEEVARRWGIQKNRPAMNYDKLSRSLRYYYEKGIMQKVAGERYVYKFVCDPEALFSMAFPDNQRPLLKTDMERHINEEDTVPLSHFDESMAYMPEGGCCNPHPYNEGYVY
# ETV5, sequence (P41161 whole entry): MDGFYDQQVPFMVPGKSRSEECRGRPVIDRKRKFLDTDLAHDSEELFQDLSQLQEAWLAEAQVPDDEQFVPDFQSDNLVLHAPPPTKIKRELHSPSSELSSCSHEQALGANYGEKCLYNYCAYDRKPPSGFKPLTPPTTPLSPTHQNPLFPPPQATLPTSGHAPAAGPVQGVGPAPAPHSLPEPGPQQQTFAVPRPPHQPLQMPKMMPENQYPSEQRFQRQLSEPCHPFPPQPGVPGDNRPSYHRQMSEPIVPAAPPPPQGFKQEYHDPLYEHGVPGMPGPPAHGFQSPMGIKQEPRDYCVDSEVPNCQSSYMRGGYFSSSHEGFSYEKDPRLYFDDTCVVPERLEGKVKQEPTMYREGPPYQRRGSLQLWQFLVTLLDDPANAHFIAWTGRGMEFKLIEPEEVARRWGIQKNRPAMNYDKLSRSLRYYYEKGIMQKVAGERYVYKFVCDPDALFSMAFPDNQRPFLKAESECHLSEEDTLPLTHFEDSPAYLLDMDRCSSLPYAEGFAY
# ELF4, sequence (Q99607 whole entry): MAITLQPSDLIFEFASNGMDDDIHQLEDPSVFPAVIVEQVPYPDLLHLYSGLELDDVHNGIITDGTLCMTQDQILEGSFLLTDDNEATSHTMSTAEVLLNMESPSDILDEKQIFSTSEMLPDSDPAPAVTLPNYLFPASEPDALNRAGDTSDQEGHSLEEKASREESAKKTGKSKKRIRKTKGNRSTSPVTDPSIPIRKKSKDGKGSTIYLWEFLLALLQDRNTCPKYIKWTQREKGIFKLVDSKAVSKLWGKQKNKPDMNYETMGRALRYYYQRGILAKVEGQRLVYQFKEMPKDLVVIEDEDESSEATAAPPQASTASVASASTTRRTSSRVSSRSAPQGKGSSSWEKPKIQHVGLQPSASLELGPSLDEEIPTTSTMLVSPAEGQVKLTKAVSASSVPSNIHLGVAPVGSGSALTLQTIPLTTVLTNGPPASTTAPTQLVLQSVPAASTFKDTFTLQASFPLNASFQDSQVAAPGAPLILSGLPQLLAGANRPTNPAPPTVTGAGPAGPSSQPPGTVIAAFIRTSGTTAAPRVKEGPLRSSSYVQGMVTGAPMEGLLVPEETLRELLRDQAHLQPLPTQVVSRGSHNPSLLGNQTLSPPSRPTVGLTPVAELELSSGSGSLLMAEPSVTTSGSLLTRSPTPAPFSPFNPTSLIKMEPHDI
sequence,measurement,setting,value
CTGATG,binding signal,[1],"1.62 fold enrichment (6-mer frequency, TF over GST control)"
same,binding signal,[2],"1.65 fold enrichment (6-mer frequency, TF over GST control)"
same,binding signal,[3],"1.33 fold enrichment (6-mer frequency, TF over GST control)"
same,binding signal,[4],"1.79 fold enrichment (6-mer frequency, TF over GST control)"
same,binding signal,[5],"1.79 fold enrichment (6-mer frequency, TF over GST control)"
same,binding signal,[6],"1.83 fold enrichment (6-mer frequency, TF over GST control)"
same,binding signal,[7],"1.7 fold enrichment (6-mer frequency, TF over GST control)"
same,binding signal,[8],"1.65 fold enrichment (6-mer frequency, TF over GST control)"
same,binding signal,[9],"1.46 fold enrichment (6-mer frequency, TF over GST control)"
same,binding signal,[10],"1.61 fold enrichment (6-mer frequency, TF over GST control)"
same,binding signal,[11],"1.48 fold enrichment (6-mer frequency, TF over GST control)"
same,binding signal,[12],"1.53 fold enrichment (6-mer frequency, TF over GST control)"
same,binding signal,[13],"1.68 fold enrichment (6-mer frequency, TF over GST control)"
same,binding signal,[14],"1.5 fold enrichment (6-mer frequency, TF over GST control)"
same,binding signal,[15],"1.64 fold enrichment (6-mer frequency, TF over GST control)"
same,binding signal,[16],"1.64 fold enrichment (6-mer frequency, TF over GST control)"
same,binding signal,[17],"1.74 fold enrichment (6-mer frequency, TF over GST control)"
same,binding signal,[18],"1.72 fold enrichment (6-mer frequency, TF over GST control)"
